Inconclusive results are not listed. A call without a number means that no potency is given here. The source made the active and inactive calls. The call rests on the fitted dose curve; in most records, active means well fitted cell-killing curve with a large enough effect in the repeat runs; inconclusive means weak or mixed curves, or effect the other way; inactive means no such curve, though single readings can be large or run the other way.
assay: qHTS assay to identify small molecule agonists of the RXR signaling pathway - cell viability counter screen (AID 1159529); details: RXR-alpha-bla HEK293T viability, CellTiter-Glo, 16 h; series mostly up to 76.8 µM; further: nearly all actives have a fitted effect of over 50% in size
Outline: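 CellTiter-Glo luminescence gave viability in the wells also read for beta-lactamase. Cells (RXR-alpha-UAS-bla HEK 293T, 2% charcoal-stripped FBS medium) had 5 hr plating, then 16 hr compound exposure at 37 C; tetraoctyl ammonium bromide served as positive control.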
Potency means the concentration at half of the fitted maximal effect.

Compound | Potency
CCCCCCCCOC(=O)c1ccc(C(=O)OCCCCCCCC)c(C(=O)OCCCCCCCC)c1 | inactive
N#Cc1ccc(Cl)cc1 | inactive
CO/C=C(/C(=O)OC)c1ccccc1COc1cccc(C(F)(F)F)n1 | inactive
CCOc1nc(F)cc2nc(S(=O)(=O)Nc3c(Cl)cccc3Cl)nn12 | inactive
C[C@]12CC[C@H]3[C@@H](CCC4=CC(=O)CC[C@@H]43)[C@@H]1CC[C@@H]2OC(=O)CCC1CCCCC1 | inactive
CN1[C@@H]2CC[C@H]1CC(OC(=O)c1cc(Cl)cc(Cl)c1)C2 (stereo partly specified) | 3.79 µM (active)
CCOP(=S)(OCC)SCSCC | inactive
Cc1c(F)c(F)c(COC(=O)C2C(/C=C(\Cl)C(F)(F)F)C2(C)C)c(F)c1F (stereo unspecified) | inactive
CC[C@H]1C[C@H]2[C@@H]3CCC4=CC(=O)CC[C@@H]4[C@H]3CC[C@]2(C)[C@H]1O | inactive
COC(=O)c1cncn1C(C)c1ccccc1 (stereo unspecified) | inactive
COc1ccc(-c2ccccc2)cc1NNC(=O)OC(C)C | inactive
O=[Se]=O | inactive
CCc1ccc(C(=O)NN(C(=O)c2cc(C)cc(C)c2)C(C)(C)C)cc1 | inactive
CC(C)O.CC(C)O.OCCN(CCO)CCO.OCCN(CCO)CCO.[Ti] | inactive
ClCc1cccc(Cl)c1 | inactive
N#CCC#N | inactive
CCOS(C)(=O)=O | inactive
CCOP(=S)(Oc1ccc([N+](=O)[O-])cc1)c1ccccc1 (stereo unspecified) | inactive
CCCCC(O)(Cn1cncn1)c1ccc(Cl)cc1Cl (stereo unspecified) | 54.9 µM (active)
c1ccc(C2CC2)c(OCC2=NCCN2)c1 | inactive
ClP(Cl)(Cl)(Cl)Cl | inactive
